Experimental data: PubChem BioAssay AID588852 (The Scripps Research Institute Molecular Screening Center, 2011)
Screen size: about 360,000 compounds; about 4,600 (1.3%) were called active.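 The calls were made as follows: active = percent inhibition above its own plate's cutoff, namely the mean of that plate's compound wells plus 3 SD; inactive = the rest.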 The entries come from a sample that favours actives as a whole.

Target: Muscarinic acetylcholine receptor M1 (Homo sapiens) (UniProt P11229)
Experiment: CHRM1 blockers of acetylcholine calcium response – CHO-K1 cells, Fluo-8 calcium fluorescence, 1536-well, primary screen (AID 588852);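 also: peak over basal fluorescence ratio during 140 s after agonist addition; 0% = ACh EC80 plus DMSO and 100% = DMSO alone without agonist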
Settings: CHO-K1 hM1, Fluo-8 calcium fluorescence, ACh EC80 antagonist; at 3 µM; hits give high values

Chain of Muscarinic acetylcholine receptor M1 (Homo sapiens) (P11229 whole entry, looked up): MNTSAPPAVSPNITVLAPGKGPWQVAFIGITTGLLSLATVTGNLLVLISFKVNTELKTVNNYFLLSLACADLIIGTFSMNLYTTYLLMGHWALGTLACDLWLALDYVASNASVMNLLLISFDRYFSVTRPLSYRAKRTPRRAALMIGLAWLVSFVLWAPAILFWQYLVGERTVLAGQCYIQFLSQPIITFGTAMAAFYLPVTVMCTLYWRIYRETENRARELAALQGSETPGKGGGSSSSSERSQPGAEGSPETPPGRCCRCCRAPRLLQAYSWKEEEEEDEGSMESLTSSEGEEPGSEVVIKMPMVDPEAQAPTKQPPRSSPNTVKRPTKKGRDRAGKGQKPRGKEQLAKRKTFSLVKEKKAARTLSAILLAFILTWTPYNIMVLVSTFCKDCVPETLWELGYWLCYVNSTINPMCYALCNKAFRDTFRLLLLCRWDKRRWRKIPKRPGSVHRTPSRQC

inhibition, active:
CN(CC(=O)Nc1ccc(S(=O)(=O)N2CCCC2)cc1)Cc1ccc(Cl)c(Cl)c1 34.9%
COc1ccc(S(=O)(=O)NC(C)C(=O)NCc2ccncc2)cc1Cl (stereo not given) 25.1%
COc1ccccc1CNc1nc(Nc2ccccc2Cl)c2sccc2n1 30.1%
Cc1ccc(NC(=O)C(C)c2cccc(C(=O)c3ccccc3)c2)cc1 (stereo not given) 28.2%
CCNCCC(=O)N1c2ccccc2Sc2ccc(NC(=O)OCC)cc21 56%
CCCCN1C(=O)/C(=C2/C=CC=CN2C)SC1=S 37.9%
CC12CN(Cc3ccccc3)CC(C)(CN(Cc3ccccc3)C1)C2=NO 38.2%
COC(=O)c1ccc(CN2CCC(CO)(Cc3ccc(OC)cc3)CC2)cc1 53.5%
COc1ccccc1C(CNC(=O)c1ccc(C)c(S(=O)(=O)N2CCCCC2)c1)N(C)C (stereo not given) 101%
COc1ccc(NC(=O)CN(C)C(=O)c2cccc(S(=O)(=O)N3CCN(c4ccccc4)CC3)c2)cc1 57.7%
CCCCN(C)C(=O)c1ccc2c(c1)N(CC)C(=O)c1ccccc1S2(=O)=O 37.7%
OCCC1CN(Cc2ccc3nsnc3c2)CCN1C1CCCCC1 (stereo not given) 31.7%

inhibition, inactive:
CNS(=O)(=O)c1ccc(N2CCCC2=O)c([N+](=O)[O-])c1 -23.5%
O=c1c2c(nc3n1CCCCC3)sc1c(O)cccc12 -13.7%
COC(=O)C1=C(C)NC(=O)/C1=C/c1ccc(CNS(=O)(=O)c2ccc(C)cc2)o1 8.24%
CCN(CC)S(=O)(=O)c1ccc(N(C)Cc2cccc(OC)c2OC)nc1 7.81%
CCSC1=NCCN1S(=O)(=O)c1ccc(F)cc1 7.85%
COCCNc1nc(Nc2ccccc2Cl)c2sc(-c3ccccc3)cc2n1 -5.82%
N=c1c2c3c(sc2ncn1CCCN1CCOCC1)CCCCC3 1.24%
CC(C)c1nc2sc3c(c2c(=O)n1N)CC(C)(C)OC3 -0.09%
COc1ccc(CNC(=O)C(C)NCc2ccccc2Cl)cc1 (stereo not given) 1.81%
O=C(CCc1ccc(S(=O)(=O)N2CCOCC2)cc1)OCC(=O)c1ccc(Br)cc1 9.26%
CN1OC[C@@H]2CN(S(=O)(=O)c3cccc4ccccc34)[C@H](c3ccc(N4CCCCC4)cc3)C[C@@H]21 5.74%
COc1cccc(CN(C)CC(O)COC(c2ccccc2)c2ccccc2C)c1 (stereo not given) 16.4%
CN(Cc1ccccc1)C(=O)c1ccc(COc2ccccc2)cc1 -0.5%
COc1ccc(-c2cc(NC=O)c3ncc(-c4cc(OC)c(OC)c(OC)c4)n3c2)c(OC)c1 5.71%
Cc1ccc2nc(-c3ccco3)c(Cc3cccc(Cl)c3)n2c1 -5.65%
O=C(CSc1nc2ccccc2c(=O)n1CCCO)N1CCc2ccccc21 -9.53%
Cc1ccc(CN(C)C[C@@H]2OCc3cnnn3CCCC(=O)N([C@@H](C)CO)C[C@H]2C)cc1 -6.67%
CNC[C@H]1OCc2cnnn2CCCC(=O)N([C@H](C)CO)C[C@@H]1C -31.6%
O=C(c1ccccc1)C(O)(CN1CCCCC1)c1ccccc1 (stereo not given) 1.74%
Cc1cc(C)cc(OCC(=O)OCC(=O)NC2CCCC2)c1 5.15%
CCOc1ccc(CCNC(=O)C2=C(C)C(=O)OC23CCC(C)CC3)cc1OCC (stereo not given) -7.29%
CC(=O)Nc1ccc(S(=O)(=O)N2CCC(C(=O)NC3CC3)CC2)cc1 -7.82%
CCN1C(=O)[C@H]2[C@@H](c3ccccc3)N[C@]3(CCCN(Cc4ccc(C)cc4)C3=O)[C@H]2C1=O -5.93%
Cc1cc(C)cc(C(=O)NCCN2CCOCC2)c1 -11.1%
CCOc1ccc2[nH]c(=O)c(CN(CCCO)S(=O)(=O)c3ccc(F)cc3)cc2c1 -1.99%
O=C(NCCN1CCOCC1)c1ccccc1N1C(=O)[C@@H]2Cc3c([nH]c4ccccc34)C(c3cccc(Cl)c3)N2C1=O (stereo not given in full) 9.91%
FC(F)(F)c1cccc(N/N=C/c2ccccc2)c1 -6.47%
CSc1nc2sc3c(c2c(=O)[nH]1)CCc1ccccc1-3 -1.53%
CN(Cc1ccc(C(F)(F)F)cc1)C(=O)[C@H]1O[C@@H](n2cnc3c(N)ncnc32)[C@H](O)[C@@H]1O -26%
O=C(CSCc1ccc(Br)cc1)Nc1ccc(S(=O)(=O)N2CCCCCC2)cc1 4.8%
COC(C)(C)[C@]12CC(O)(C(C)C)ON1[C@H]1CCCCC1N2O (stereo not given in full) 2.96%
CC(=O)N[C@@H](C)C(=O)N1CCC(n2nccc2NC(=O)CCCc2ccccc2)CC1 -3.58%
COc1ccc(S(=O)(=O)Nc2cc(C)on2)cc1NC(C)=O -12.3%
COC(=O)c1ccc(CNC(=O)c2ccc(S(=O)(=O)N3CCCCCC3)cc2)cc1 -11.2%
Cc1ccccc1C#CC1=CC(=O)CC(C)(C)C1 -7.17%
COc1ccc(C(CNC(=O)c2cccnc2SC)N2CCOCC2)cc1 (stereo not given) -5.53%
COc1ccccc1OCC(=O)Nc1c2c(nn1-c1ccc(F)cc1)CS(=O)(=O)C2 -12.4%
COc1cc(C2OC(c3cc(OC)c(OC)c(OC)c3)C(C)C2C)cc(OC)c1OC (stereo not given) 0.63%
CCc1cc2c(N3CCN(c4nnc(CC)s4)CC3)ncnc2s1 6.82%
COc1ccc(-c2nc3c(s2)CCc2onc(-c4ccc(OC)cc4)c2-3)cc1 -8.59%
CCc1nc2c(=O)[nH]cnc2o1 -5.65%
O=[N+]([O-])c1ccc(CN2CC(N3CC=CC3)CS2(=O)=O)cc1 (stereo not given) 7.78%
O=C(COc1ccc(Cl)cc1)NC(=S)Nc1ccccc1N1CCOCC1 1.11%
COc1ccc(C)cc1NC(=S)Nc1ccccc1SC -4.63%
COc1ccc(-c2csc3ncnc(N4CCN(S(=O)(=O)c5ccccc5C#N)CC4)c23)cc1 -2.61%
COc1cc(CN2CCN(Cc3ccc(C)cc3)CC2)c([N+](=O)[O-])cc1OC -6.59%
FC(F)(F)Oc1ccccc1C(c1nnnn1C1CCCCC1)N1CCN(C/C=C/c2ccccc2)CC1 (stereo not given) -18.7%
COc1ccc(CCNC(=O)COC(=O)c2ccc[nH]c2=O)cc1 -7.65%
